# Bioassay records as filed in PubChem.
# A selection: hits, their analogues and other compounds. The true share with any hit is near 2.8%.
# FEN1 inh – inhibitors of human flap endonuclease 1; hit rate 0.35% among 390,000; Recombinant FEN1 flap cleavage, fluorescence, 15 min; P39748; Potency, µM (highest dose often 114 µM), for inactives: at the highest dose activity change, negative = inhibition, hits mostly inhibitors; also: potency is read from the fitted curve at half-maximal effect; % is scaled to controls: 0 for no effect and ±100 for the full control effect; nearly all actives have a fitted effect of over 65% in size
# Target sequence (P39748 whole entry, looked up): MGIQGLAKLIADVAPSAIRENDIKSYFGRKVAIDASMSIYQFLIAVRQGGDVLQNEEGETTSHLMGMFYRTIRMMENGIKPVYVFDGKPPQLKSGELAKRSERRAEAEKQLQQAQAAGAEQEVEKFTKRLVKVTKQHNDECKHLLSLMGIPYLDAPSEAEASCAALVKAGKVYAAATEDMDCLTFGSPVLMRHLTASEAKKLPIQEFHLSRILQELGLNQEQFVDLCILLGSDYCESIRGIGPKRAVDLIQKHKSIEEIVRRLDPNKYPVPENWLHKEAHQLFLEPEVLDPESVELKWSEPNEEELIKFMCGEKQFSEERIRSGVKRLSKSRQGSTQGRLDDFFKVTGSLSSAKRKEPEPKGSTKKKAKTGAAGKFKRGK
#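 Quantitative HTS format: each compound was titrated, incubated with 10 nM nuclease for 15 min at room temperature, then challenged with flap substrate at 50 nM final. Signal change over 15 min gave concentration–effect curves.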
# POLK inh – DNA polymerase kappa (human) inhibition; Q9UBT6; purified Pol kappa, fluorescent DNA synthesis assay, 10 min; hit rate 0.53% among 400,000; AID 588579; Potency, µM (highest dose often 107 µM), inactives show top-dose activity, negative = inhibition, actives largely listed as inhibitors; also: potency is read from the fitted curve at half-maximal effect; % is scaled to controls: 0 for no effect and ±100 for the full control effect
#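 Activity was followed as the change in fluorescence between reads at 0 and 10 min after starting the reaction with 50 nM substrate. Beforehand, 10 nM polymerase had been preincubated with compound for 15 min at room temperature.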
# PI5P4Ka inh – PI5P4K alpha (human) kinase inhibition; P48426; PI5P4Kalpha enzyme, ADP-Glo luminescence, 60 min; hits give low values; max response, %; hit rate 1.2% among 330,000; AID 652105; active = max response of -50% or lower; inconclusive = between -30% and -50%; inactive = -30% or higher; also: value at the top dose of about 77 µM; % is scaled to controls: 0 for no effect and ±100 for the full control effect
# Target sequence (P48426 whole entry, looked up): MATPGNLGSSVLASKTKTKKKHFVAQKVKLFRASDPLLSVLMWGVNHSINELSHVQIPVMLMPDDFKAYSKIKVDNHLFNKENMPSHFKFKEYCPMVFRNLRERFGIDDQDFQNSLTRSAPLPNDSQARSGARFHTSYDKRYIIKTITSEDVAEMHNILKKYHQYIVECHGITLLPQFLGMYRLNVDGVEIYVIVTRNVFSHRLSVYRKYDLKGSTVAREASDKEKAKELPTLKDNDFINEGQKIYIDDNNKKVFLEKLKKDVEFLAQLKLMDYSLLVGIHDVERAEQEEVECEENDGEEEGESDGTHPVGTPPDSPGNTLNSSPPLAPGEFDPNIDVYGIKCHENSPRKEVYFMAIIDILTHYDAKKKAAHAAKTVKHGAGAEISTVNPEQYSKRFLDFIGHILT
#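 qHTS, 1536-well: enzyme/substrate mix, compound by pin tool, 5 microM ATP final; RT 60 min; ADP-Glo reagents 1 (45 min) then 2 (30 min); luminescence.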
# POLH inh – inhibitors of human DNA polymerase eta; Q9Y253; hit rate 1.2% among 390,000; recombinant Pol eta, fluorescent DNA replication assay; Potency, µM (top dose mostly 114 µM), inactives show at the top dose activity change, negative = inhibition, most hits filed as inhibitors; also: potency is read from the fitted curve at half-maximal effect; % is scaled to controls: 0 for no effect and ±100 for the full control effect
#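 Fluorescent replication assay: 50 nM final substrate added after a 15 min room-temperature compound preincubation with 10 nM enzyme. Signal taken at 0 min and again at 10 min.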
# Pol iota inh – inhibitors of human DNA polymerase iota | Pol iota fluorescent replication assay, 10 min | Potency, µM (doses to about 115 µM), inactives show at the highest dose activity, negative = inhibition, hits mostly inhibitors | hit rate 1% among 390,000 | AID 588590; also: potency is read from the fitted curve at half-maximal effect
#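 Pol iota at 10 nM preincubated 15 min with compounds at room temperature; reaction started with fluorescent substrate, 50 nM final. Fluorescence read kinetically at 0 and 10 min; buffer-only wells as negative control.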
# POLB inh – blocks human DNA polymerase beta activity; AID 485314; hit rate 1.3% among 340,000; Pol beta primer extension/strand displacement, fluorescence kinetic; Potency, µM (highest dose often 114 µM), for inactives: at the top dose activity change, negative = inhibition, actives largely listed as inhibitors; also: potency is read from the fitted curve at half-maximal effect; % is scaled to controls: 0 for no effect and ±100 for the full control effect
#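 Pol beta (10 nM) and compounds were preincubated 15 min at room temperature, then 50 nM substrate (final) started primer extension/strand displacement. Reads were taken at 0 and 10 min; concentration-response data were fitted to a four-parameter Hill equation.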
# * = called active by the depositor; ? = inconclusive; · = no result given; [ ] = another dose, or the depositor's remark. Unless noted, calls follow the shape of the dose curve; as a rule, active = well fitted curve in the direction sought with a large enough effect; inconclusive = small, poorly fitted or top-dose-only effect, or another doubt; inactive = no such curve, though single readings can be large; an effect the other way counts as inactive or inconclusive.
SMILES,FEN1 inh,POLK inh,PI5P4Ka inh,POLH inh,Pol iota inh,POLB inh
CC(C)Oc1ccc(CNC(=O)c2ccc3nc(C(C)C)oc3c2)cc1,-5.9%,-6.4%[60.1 µM],·,-21.0%,30.2%,-1.8%
Cc1ccc(C)c(-n2c(N)c(C#N)c3nc4ccccc4nc32)c1,-3.5%,-28.3%,·,-3.4%,25.1µM*,2.6%
C#CCOC(=O)c1ccccc1C(=O)O,-4.2%,-8.0%,1.3,5.7%,79.4µM*,-0.1%
COc1cc(-c2nnc(SCCOc3cc(C)cc(C)c3)o2)cc(OC)c1OC,8.7%,-11.1%,·,-18.6%,-17.7%,50.1µM*
COCC(C)N1C(=O)Cc2c1nc(N)c1c(N)nc(N3CCN(c4ccccc4F)CC3)c(C#N)c21 (centres undefined),-10.3%,-16.0%,-10.2,-20.8%,17.8µM*,18.9%
COc1ccc(S(=O)(=O)/N=C2/NC(=O)/C(=C\c3ccco3)S2)cc1,2.4%,?,-17.5,17.8µM*,?,25.1µM*
Cc1cc(C=C2C(=O)c3ccccc3C2=O)c(C)n1-c1ccccc1,-0.5%,-4.3%,·,-23.7%,-6.9%[58.9 µM],20.5%
OCC1NCC(O)C(O)C1O (centres undefined),·,-0.5%[60.1 µM],·,-1.2%[57.1 µM],-4.6%[58.9 µM],4.6%[57.1 µM]
COc1ccccc1NC(=O)C1=C(C)Nc2nc(-c3ccco3)nn2C1c1cccc(C)c1 (centres undefined),-0.3%,-15.2%,·,-14.7%,-1.4%,-15.0%
COc1cc(OC)c(NC(=O)CSc2cc(=O)n(C)c3ccc(Cl)cc23)cc1Cl,-8.5%,3.2%,·,-6.6%,25.3%,34.4%
CC(OC(=O)c1ccc(-n2cnnn2)cc1)C(=O)Nc1ccc(F)c(F)c1F (centres undefined),-22.2%,?,0.3,56.2µM*,39.8µM*,·
COc1ccccc1-c1ccc(/C=C2/C=C(CC(C)C)OC2=O)o1,-20.7%,-13.5%,-0.8,-23.0%,?,25.1µM*
CCn1nc(C(=O)Nc2ccc(S(=O)(=O)Nc3nccs3)cc2)c2ccccc2c1=O,-1.7%,-33.3%,-6.8,?,-0.7%,-17.6%
COc1ccc2cc(S(=O)(=O)NC3CC(C)(C)NC(C)(C)C3)ccc2c1,1.2%,-7.4%,3.3,-5.4%,-28.2%,-2.6%
CCCCNC(=O)c1ccc(Cn2c(=S)[nH]c3c([nH]c4ccc(OC)cc43)c2=O)cc1,-16.4%,-12.5%,-19.7,?,12.4%,?
O=C(CN1CCCCC1)Nc1nnc(-c2ccccc2)s1,0.8%,-4.0%,6.8,-8.9%,5.2%,-9.3%
CSCC[C@H](NC(=O)[C@@H]1Cc2ccccc2CN1)C(=O)Nc1ccc2c(c1)OCCO2,-7.2%,-7.7%,0.1,-23.4%,49.0%,2.3%
CCCC[n+]1ccn(-c2nc3ccccc3nc2[N-]S(=O)(=O)c2cccs2)c1,0.2%,-14.6%,9.2,-7.0%,46.6%,17.8µM*
CCNC(=S)N1CCNC(=O)C1CC(=O)OC (centres undefined),19.4%,4.1%,2.8,-6.6%,18.0%,14.8%
O=C(N[C@@H](Cc1ccccc1)C(=O)O)c1ccc(C(F)(F)F)cc1,-4.3%,-24.4%,-13.2,-3.2%,19.8%,-22.9%
Cc1ccc2[nH]c(=O)c3cc(C(=O)NCCc4ccc(Cl)cc4)sc3c2c1,5.7%,-0.3%,·,0.8%,45.9%,1.7%
C/C(=N\NC(=O)c1ccc(NS(=O)(=O)c2cccs2)cc1)c1ccccc1,-0.7%,-3.1%,-52.7*,-11.0%,-6.5%,26.1%
O=C1c2ccccc2C(=O)N1c1ccc(Br)c2cccnc12,4.8%,0.7%,2.6,-12.4%,19.8%,-2.7%
Cc1cccc(C(C)C)c1NC(=O)CN1C(=O)NC2(CCc3ccccc32)C1=O (centres undefined),22.2%,-1.3%,1.8,-14.4%,23.4%,·
COc1ccc(/C=C2\C(=N)N3N=C(CC(=O)N4CCOCC4)SC3=NC2=O)cc1,-2.5%,0.3%,-4.1,-6.9%,?,2.9%
SMILES,FEN1 inh,POLK inh,PI5P4Ka inh,POLH inh,Pol iota inh,POLB inh
CCCC(=O)Nc1nnc(SCc2cc(=O)n3ccccc3n2)s1,-7.0%,-4.2%[60.1 µM],·,11.5%,-13.1%,0.5%
O=c1c(-c2cccs2)nc2cnc(N3CCNCC3)nc2n1Cc1cccs1,·,31.6µM*,·,·,·,·
CN1C(=O)/C(=N\OC(=O)c2cccc3ccccc23)c2ccccc21,-3.3%,-5.8%,·,0.7%,31.6µM*,46.1%
COc1ccc(C(=O)COC(=O)CCn2c(C)csc2=O)c(OC)c1,·,·,-65.2*,?,·,·
O=C1C=C(Nc2cccnc2)c2ccccc2C1=O,-6.5%,-14.2%,3.0,31.6µM*,50.1µM*,·
CC(C)Nc1nnc(SCc2cc(=O)n3ccsc3n2)s1,1.5%,-18.4%,-25.4,-16.7%,?,31.6µM*
CN(C)c1ccc(CNC(=O)c2ccc3nc(Cc4ccccc4)oc3c2)cc1,0.9%,-12.5%[60.1 µM],·,-11.5%,28.2µM*,0.2%
CC(=O)Nc1nnc(SCc2ccc(F)cc2)s1,-1.1%,-4.6%,·,-3.7%,15.4%,22.1%
Cc1ccc(NC(=S)NNc2ccc(C(=O)O)cc2[N+](=O)[O-])cc1C,0.4%,-7.0%,-7.1,-5.5%,?,·
C#Cc1ccc([C@@H]2C=C(C(=O)OCC=C)O[C@H](OCCCCO)C2)cc1,?,?,?,?,?,17.8µM*
O=C(N/N=C\C=C\c1ccc([N+](=O)[O-])o1)c1cccs1,-33.9%,79.4µM*,?,50.1µM*,5.01µM*,31.6µM*
CC(Oc1ccccc1)C(=O)N[C@@H]1C(=O)N2C(C(=O)O)C(C)(C)S[C@H]12 (some centres undefined),0.0%,-19.5%,·,·,18.9%,·
O=C(Nc1cccc(NC(=O)c2ccc(Br)o2)n1)c1ccc(Br)o1,-6.2%,-11.2%,·,?,14.1µM*,25.7%
CCOc1ccc(NC2=CC(=O)C(=O)c3ccccc32)cc1,-18.0%,-3.6%,-2.4,39.8µM*,35.5µM*,·
COc1cc(/C=C/C(=O)OC[C@H]2O[C@H](OC3(CO)OC(CO)C(O)C3O)[C@H](O)[C@@H](O)[C@@H]2O)ccc1O (some centres undefined),-1.2%,-6.4%,0.1,1.7%,4.0%,·
CC1CC(C)CN(C(=O)COC(=O)c2ccc([N+](=O)[O-])o2)C1 (centres undefined),-18.5%,-22.6%,2.1,89.1µM*,?,·
O=C(N/N=C/c1ccc([N+](=O)[O-])o1)c1ccc(NS(=O)(=O)c2cccs2)cc1,?,-33.8%,-61.8*,31.6µM*,50.1µM*,?
Cc1nnc(Sc2cc(NCCCO)c([N+](=O)[O-])c3nonc23)s1,44.7µM*,-19.5%,-78.1*,79.4µM*,12.6µM*,-17.3%
O=C1CCNc2cc3ccccc3cc21,-14.1%,-16.7%,?,?,-13.8%,25.1µM*
NS(=O)(=O)Nc1c(Br)cc(Br)c2cccnc12,?,-3.7%,·,·,25.1µM*,·
Cc1ccc(C)c(CN2C(=O)c3ccccc3S(=O)(=O)c3ccc(C(=O)N4CCN(c5ccccc5F)CC4)cc32)c1,11.9%,-8.3%,·,·,21.8%,-1.3%
